Reference: PMC12864922, “TDP-43 directly inhibits mRNA accumulation in neurites through modulation of mRNA stability”
Substitutions are numbered along the chain they refer to. Over roughly 9,900 sequences, “r (bound/input frequency ratio)” has its median near 0.7; the highest 2% begin near 6.5. Many of the other results were omitted from the sample, so the highest values are more common in it than they were.

B1: ENSMUSG00000004113.301|Cacna1b (ssRNA)
RNA: GGGAGUUCUACAGUCCGACGAUCGCUUCGAUAUCCGCAUGCUAAGGCACUCCUUGGUGUGGUCUCUCUGUUUUGAAACUUCUGAUGACUUCUUGGUGGCUUGUUGUCUUCUACCCCAUGUUUCUCACAGGAUCUGUGUGUGUGUGUGUGUGUGUGUGUGUGUGUGUGUGUGUGUGUGUUAGCAUGUGUGUAUUAGCGUGUGUGAGUGUGUGAGCAUGCACGAGUCAUAGGAGAUGCAGGUGUAUGUGUGUGGUGUGCAUAUGUGUAUGUGUGUGUGUGUGUGUGUGUGUGUAGGUGUGUUCAGCUCUUGCGGUCGCACUAGUGUGGAAUUCUCGGGUGUCAAGG
B2: ENSMUSG00000090935.77|Synj2bp|54:58 (ssRNA)
RNA: GGGAGUUCUACAGUCCGACGAUCGCUUCGAUAUCCGCAUGCUACUUUGUCAGCAUAGGCAGGAGUCCUUUAGGAUUUCUGCCUAUCAGUAAAAGAACAUACUAACCCAAGUUCUACCUUCAGUGGAUUAAAGUUUCAUUAAGUGAAAAUGGAAAGAAAGUAGAAUUACUUGGUAAGAGGCCAAAUGAGGAUACAGAGGCUGAAGAAGAUUGAAAGGAGCUAGUGUAAACAAACAAACAAACAAACAAACAAAAAACCAAACCCCAAAACAAAAACAAAAACAAAACAAAAUUGGAGAAAGCAGCUCUUGCGGUCGCACUAGUGUGGAAUUCUCGGGUGUCAAGG
B3: ENSMUSG00000090935.14|Synj2bp|150:154 (ssRNA)
RNA: GGGAGUUCUACAGUCCGACGAUCGCUUCGAUAUCCGCAUGCUAGAGAGCAGUCAGAUAUGAACGGACGGGUGGAUUAUUUAGUCACGGAGGAAGAGAUCAACCUGACGAGAGGACCUUCGGGUAAAUGGCCAAGAUCUGAAGAACCUGCUGCACCAAGAUGCUGUAGACCUCUUCCGUAAUGCGGGAUGUGCACACACCCUGAGAGUACAGCACAGGUUACCAGUGCAGAAUGGACCUAUAGUACAUCGAGGUGAAGGAGAGCCAAGUGGAGUUCCUGUAGCUAUGGUGCUGCUACCAGUGUUCUCUUGCGGUCGCACUAGUGUGGAAUUCUCGGGUGUCAAGG
B4: ENSMUSG00000090935.23|Synj2bp (ssRNA)
RNA: GGGAGUUCUACAGUCCGACGAUCGCUUCGAUAUCCGCAUGCUAUCAACCUGACGAGAGGACCUUCGGGUAAAUGGCCAAGAUCUGAAGAACCUGCUGCACCAAGAUGCUGUAGACCUCUUCCGUAAUGCGGGAUGUGCUGUGUCCCUGAGAGUACAGCACAGGUUACCAGUGCAGAAUGGACCUAUAGUACAUCGAGGUGAAGGAGAGCCAAGUGGAGUUCCUGUAGCUAUGGUGCUGCUACCAGUGUUUGCCCUCACCAUGGUAGCAGUUUGGGCCUUCGUGAGAUACCGAAAGCAGCUUUGCUCUUGCGGUCGCACUAGUGUGGAAUUCUCGGGUGUCAAGG
B5: ENSMUSG00000031028.306|Tub|133:137 (ssRNA)
RNA: GGGAGUUCUACAGUCCGACGAUCGCUUCGAUAUCCGCAUGCUAAUUGCCAUCAGAGAACCCUCAGCGAGGUAGCCUUUGUUUACAGUCUAGUUUCUAGAGGGCAGUAGGACUUCCAUGCUGGGGCUGGCCUAUCUCCUGAUGAAAGAUUACAGUGCCAUCUCCUUCCCAUAGUUCACACACUGCCCUCCCUCCCUGACUUUAUAGGGAGAAAUCUCCUGACAUUAGAGGUGAUAGAAACCAGAGCUUUAGUCUAGUCAGGCUGUUUCUCUGGGUUGACAAGUUUAAGGUUGAACAGGCUGAUUCUCUUGCGGUCGCACUAGUGUGGAAUUCUCGGGUGUCAAGG
B6: ENSMUSG00000004113.120|Cacna1b (ssRNA)
RNA: GGGAGUUCUACAGUCCGACGAUCGCUUCGAUAUCCGCAUGCUAGGGACUUUCUGAGCCUCGUGGAGAGUGUGGUUUGUCCAAAUGUGUGGCAUGGGAGAUAGGGUACCCCUGAAAGCAAGGAAAGGAGCCCAGCUGUGGCCUGGUAGCACCUGCCGGCACCAGUGAUCUCACGUCUCUUGUGGUCUUGGAGUCAAAUAGCACAUGUAUGUAGAGAUGCGCUCAAGGGCCUGCCUUUCACCUACACUGUCACCAUAACAGGGACCAAAUCUGGAGGAUGUCCUUGCUGUUGAUUCUGGUUUUCACUCUUGCGGUCGCACUAGUGUGGAAUUCUCGGGUGUCAAGG
B7: ENSMUSG00000061578.1213|Ksr2|85:89 (ssRNA)
RNA: GGGAGUUCUACAGUCCGACGAUCGCUUCGAUAUCCGCAUGCUAUCUCACACCCCUGUCCCCGUCCCCUCCACCCCCCGGCAGCAUGCUUCACUCUAUGAAUGAGCCGCUGGGAUAUUGACAUGGAGAACACAUGAUGGAAAAAGCCUCCACACCCAACAUAACUCUCCAGAGAGAUAUUGAAAGUGAUGGGCAGAGAGUCUGACAAUGACCCAGGGGUCAUUGUGAGUCCUAGGCUGAAUCUGUAAUGGGGUCCAAAGUGCAGGAGAGACUGCAUUCACCUUGUUGGUGGGGUGGGGCUUCUUCUCUUGCGGUCGCACUAGUGUGGAAUUCUCGGGUGUCAAGG
B8: ENSMUSG00000061578.1434|Ksr2|139:143;234:238 (ssRNA)
RNA: GGGAGUUCUACAGUCCGACGAUCGCUUCGAUAUCCGCAUGCUACAUUGCCAACAUGUUGCUGGGAAAGAAUAUUUGAUUUAGAUGCCAAUCAGGAAGGCAAGUAGGAUGGAUGGAUGAGUGAGUGGAUAGGUAGGUAUAUAAAUGGAUGGAUGGGUGAUGGAUGGGUAAAUGAAUGGAUAGCAUACUGAAUGAAUGGAUGAUGGAUGAAUGGAUGGGUAGGUGGGUAGAUAGGUAUAUGAAUGAAUGGAUGAAUGGAUGGGUGAAUGGAUGGAUAGCAUACUGAAUAAAUGGAUGGAUGGAUGCUCUUGCGGUCGCACUAGUGUGGAAUUCUCGGGUGUCAAGG
B9: ENSMUSG00000061578.1433|Ksr2|145:149;240:244 (ssRNA)
RNA: GGGAGUUCUACAGUCCGACGAUCGCUUCGAUAUCCGCAUGCUACUCACUCAUUGCCAACAUGUUGCUGGGAAAGAAUAUUUGAUUUAGAUGCCAAUCAGGAAGGCAAGUAGGAUGGAUGGAUGAGUGAGUGGAUAGGUAGGUAUAUAAAUGGAUGGAUGGGUGAUGGAUGGGUAAAUGAAUGGAUAGCAUACUGAAUGAAUGGAUGAUGGAUGAAUGGAUGGGUAGGUGGGUAGAUAGGUAUAUGAAUGAAUGGAUGAAUGGAUGGGUGAAUGGAUGGAUAGCAUACUGAAUAAAUGGAUGGACUCUUGCGGUCGCACUAGUGUGGAAUUCUCGGGUGUCAAGG
B10: ENSMUSG00000061578.1430|Ksr2 (ssRNA)
RNA: GGGAGUUCUACAGUCCGACGAUCGCUUCGAUAUCCGCAUGCUAGUCUUGCUCUCUGUCUCUCUCACUCAUUGCCAACAUGUUGCUGGGAAAGAAUAUUUGAUUUAGAUGCCAAUCAGGAAGGCAAGUAGGAUGGAUGGAUGAGUGAGUGGAUAGGUAGGUAUAUAAAUGGAUGGAUGGGUGAUGGAUGGGUAAAUGAAUGGAUAGGUAUGUGAAUGAAUGGAUGAUGGAUGAAUGGAUGGGUAGGUGGGUAGAUAGGUAUAUGAAUGAAUGGAUGAAUGGAUGGGUGAAUGGAUGGAUAGGUACUCUUGCGGUCGCACUAGUGUGGAAUUCUCGGGUGUCAAGG
B11: ENSMUSG00000061578.1430|Ksr2|163:167 (ssRNA)
RNA: B10 RNA with G206C, U207A, A208U, U209A, G210C
B12: ENSMUSG00000061578.1432|Ksr2 (ssRNA)
RNA: GGGAGUUCUACAGUCCGACGAUCGCUUCGAUAUCCGCAUGCUAGUCUCUCUCACUCAUUGCCAACAUGUUGCUGGGAAAGAAUAUUUGAUUUAGAUGCCAAUCAGGAAGGCAAGUAGGAUGGAUGGAUGAGUGAGUGGAUAGGUAGGUAUAUAAAUGGAUGGAUGGGUGAUGGAUGGGUAAAUGAAUGGAUAGGUAUGUGAAUGAAUGGAUGAUGGAUGAAUGGAUGGGUAGGUGGGUAGAUAGGUAUAUGAAUGAAUGGAUGAAUGGAUGGGUGAAUGGAUGGAUAGGUAUGUGAAUAAAUGCUCUUGCGGUCGCACUAGUGUGGAAUUCUCGGGUGUCAAGG
B13: ENSMUSG00000061578.1433|Ksr2 (ssRNA)
RNA: B9 RNA with C188G, A189U, U190A, A191U, C192G, C283G, A284U, U285A, A286U, C287G
B14: ENSMUSG00000061578.1429|Ksr2 (ssRNA)
RNA: GGGAGUUCUACAGUCCGACGAUCGCUUCGAUAUCCGCAUGCUAAGAUCUGUCUUGCUCUCUGUCUCUCUCACUCAUUGCCAACAUGUUGCUGGGAAAGAAUAUUUGAUUUAGAUGCCAAUCAGGAAGGCAAGUAGGAUGGAUGGAUGAGUGAGUGGAUAGGUAGGUAUAUAAAUGGAUGGAUGGGUGAUGGAUGGGUAAAUGAAUGGAUAGGUAUGUGAAUGAAUGGAUGAUGGAUGAAUGGAUGGGUAGGUGGGUAGAUAGGUAUAUGAAUGAAUGGAUGAAUGGAUGGGUGAAUGGAUGGACUCUUGCGGUCGCACUAGUGUGGAAUUCUCGGGUGUCAAGG
B15: ENSMUSG00000061578.1432|Ksr2|151:155;246:250 (ssRNA)
RNA: B12 RNA with G194C, U195A, A196U, U197A, G198C, G289C, U290A, A291U, U292A, G293C
B16: ENSMUSG00000061578.1431|Ksr2|157:161;252:256 (ssRNA)
RNA: GGGAGUUCUACAGUCCGACGAUCGCUUCGAUAUCCGCAUGCUACUCUCUGUCUCUCUCACUCAUUGCCAACAUGUUGCUGGGAAAGAAUAUUUGAUUUAGAUGCCAAUCAGGAAGGCAAGUAGGAUGGAUGGAUGAGUGAGUGGAUAGGUAGGUAUAUAAAUGGAUGGAUGGGUGAUGGAUGGGUAAAUGAAUGGAUAGCAUACUGAAUGAAUGGAUGAUGGAUGAAUGGAUGGGUAGGUGGGUAGAUAGGUAUAUGAAUGAAUGGAUGAAUGGAUGGGUGAAUGGAUGGAUAGCAUACUGAACUCUUGCGGUCGCACUAGUGUGGAAUUCUCGGGUGUCAAGG

What follows are binders tested against TDP-43 (Homo sapiens, UniProt Q13148 1-414) (assay: RNA Bind-n-Seq with designed 260-mer pool; 25 mM Tris-HCl, 150 mM KCl, 3 mM MgCl2, BSA (printed 500 mg/mL), 20 units/mL SUPERase IN; pH not stated; 500 nM RNA pool, 1 h, 4 C; TDP-43 5, 50, 500 nM; high values mean tight binding). Conditions: protein: recombinant; tags: SBP (GST cleaved off with PreScission; pGEX-GST-SBP).
Procedure, shortened: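 The incubation lasted 1 h at 4 °C and used 500 nM of an in vitro-transcribed 260-nt 3′ UTR oligo pool with recombinant SBP-tagged TDP-43 at 5, 50 or 500 nM immobilized on streptavidin beads. It took place in 25 mM Tris-HCl, 150 mM KCl, 3 mM MgCl2, BSA and SUPERase IN. Bound RNA was washed, eluted with biotin, converted to cDNA, PCR-amplified and sequenced to give R, each oligo's normalized abundance in the bound sample divided by that in input. Two independent protein batches provided the duplicates.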

TDP-43, sequence (Q13148 whole entry): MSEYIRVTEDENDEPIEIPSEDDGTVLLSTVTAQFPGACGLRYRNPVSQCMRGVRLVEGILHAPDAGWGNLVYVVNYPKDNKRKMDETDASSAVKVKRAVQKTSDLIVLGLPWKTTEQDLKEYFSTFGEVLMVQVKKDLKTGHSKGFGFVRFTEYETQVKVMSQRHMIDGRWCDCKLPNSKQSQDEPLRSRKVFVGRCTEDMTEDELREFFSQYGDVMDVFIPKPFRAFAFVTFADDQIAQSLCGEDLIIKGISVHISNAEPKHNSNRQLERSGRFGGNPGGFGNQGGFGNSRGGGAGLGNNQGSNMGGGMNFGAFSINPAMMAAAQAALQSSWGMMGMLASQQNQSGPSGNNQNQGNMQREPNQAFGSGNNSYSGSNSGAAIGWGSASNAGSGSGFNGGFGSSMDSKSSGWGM

Q: Which binding signal does the source give for B1 here?
A: 5.79 R (bound/input frequency ratio)

Q: Which binding signal does the source give for B2 here?
A: 0.449 R (bound/input frequency ratio)

Q: With B3 as the binder, how does the binding signal read?
A: 2.14 R (bound/input frequency ratio)

Q: Which binding signal does the source give for B4 here?
A: 1.15 R (bound/input frequency ratio)

Q: With B5 as the binder, how does the binding signal read?
A: 0.368 R (bound/input frequency ratio)

Q: With B6 as the binder, how does the binding signal read?
A: 1.21 R (bound/input frequency ratio)

Q: B7 was tested. Which binding signal did it give?
A: 0.376 R (bound/input frequency ratio)

Q: B8 was tested. Which binding signal did it give?
A: 3.79 R (bound/input frequency ratio)

Q: How did the binding signal turn out when B9 was run?
A: 7.14 R (bound/input frequency ratio)

Q: For B10, which binding signal is on record?
A: 6.58 R (bound/input frequency ratio)

Q: B11 was tested. Which binding signal did it give?
A: 5.26 R (bound/input frequency ratio)

Q: B12 was tested. Which binding signal did it give?
A: 6.18 R (bound/input frequency ratio)

Q: For B13, which binding signal is on record?
A: 6.35 R (bound/input frequency ratio)

Q: How did the binding signal turn out when B14 was run?
A: 4.48 R (bound/input frequency ratio)

Q: B15 was tested. Which binding signal did it give?
A: 5.51 R (bound/input frequency ratio)

Q: For B16, which binding signal is on record?
A: 7.04 R (bound/input frequency ratio)
